Assay [1] can be described thus: Nuclear factor erythroid 2-related factor 2/antioxidant responsive element (Nrf2/ARE) small molecule agonists: luciferase reporter gene qHTS assay in human keratinocytes (AID 1919969; also: nearly all actives have a fitted effect of over 35% in size; also: potency is read from the fitted curve at half-maximal effect). (In general: In a reporter assay the amount or activity of a reporter protein is the signal.)
The target in assay [2] is Gonadotropin-releasing hormone receptor (Homo sapiens) (UniProt P30968). The assay is described as follows: Human gonadotropin-releasing hormone receptor (GnRHR) small molecule agonists, calcium flux assay in GnRHR-HEK293 cells (AID 1920063). Also: nearly all actives have a fitted effect of over 35% in size. Also: potency is read from the fitted curve at half-maximal effect. The procedure, abridged:
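Cells: HEK293 stably expressing human GnRHR. Steps: overnight (18 h) culture, 1 h calcium dye loading at 37 C, compound addition, kinetic fluorescence read at 480/540 nm. Each compound tested at 15 concentrations in triplicate.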
In general terms: Calcium flux is commonly read through the fluorescence of an indicator in the cells.

A short description of assay [3]: G protein-coupled receptor (GPCR) small molecule agonists, calcium flux assay: HEK293 wild type cell line counter screen (AID 1920065). Also: potency is read from the fitted curve at half-maximal effect. In a few lines: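 Counter-screen of the Tox21 10K library for non-specific calcium release: dye-loaded cells received compounds in DMSO and were monitored by kinetic fluorescence (480/540 nm, 3 min). Fifteen concentrations, run in triplicate.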

Assay [4] can be described thus: p53 small molecule agonists, cell-based qHTS assay with human liver microsomes (AID 1963577). In a few lines:
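Cells carrying a p53-responsive bla reporter were rested 5 h (37 C, 5% CO2) before compound transfer. Human liver microsomes plus NADPH, 0.5 mg/mL final apiece, supplied metabolism during the 16 h 37 C exposure.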
On the technique in general: Quantitative high-throughput screening tests each substance at several concentrations.

The nature of assay [5]: p53 small molecule agonists, cell-based qHTS assay with rat liver microsomes (AID 1963578). The procedure, abridged:
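Fluorescence from a beta-lactamase reporter under a p53 response element was measured after cells had been incubated 16 h at 37 C with test compound and rat liver microsomes plus NADPH (0.5 mg/mL final each).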

Assay [6] in a line: p53 small molecule agonists, cell-based qHTS assay with human liver microsomes: qHTS cell viability counter screen (AID 1963579). Also: nearly all actives have a fitted effect of over 45% in size. The procedure, abridged: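 Seed p53RE-bla cells at 4,000 per well; incubate 5 h at 37 C; add compound, human liver microsomes and NADPH; incubate 16 h at 37 C; add CellTiter-Glo; after 30 min at room temperature, read luminescence.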
Assay [7] in a line: p53 small molecule agonists, cell-based qHTS assay with rat liver microsomes: qHTS cell viability counter screen (AID 1963580). Also: nearly all actives have a fitted effect of over 45% in size. The procedure, abridged: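 p53RE-bla HCT-116 cells (4,000/well) rested 5 h at 37 C, then given Tox21 compounds in DMSO with rat liver microsomes (0.5 mg/mL final) plus NADPH (0.5 mg/mL final) for 16 h at 37 C. Viability read by CellTiter-Glo luminescence after 30 min at room temperature.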

Assay [8] in a line: p53 small molecule agonists, cell-based qHTS assay: qHTS cell viability counter screen (AID 1963581). Also: nearly all actives have a fitted effect of over 45% in size. The procedure, abridged: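 Cells: HCT-116 with p53 response element-driven beta-lactamase. Treatment: 16 h, 37 C, compounds in DMSO. Read: CellTiter-Glo luminescence after 30 min RT.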
A short description of assay [9]: p53 small molecule agonists, cell-based qHTS assay (AID 1963582; active = well fitted activation curve with a large enough effect in the signal ratio in the repeat runs, not every such curve was filed as active; the % refers to the signal ratio). In a few lines: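 Quantitative HTS in p53RE-bla cells: after a 5 h settling period, compounds delivered in DMSO were left on cells for 16 h at 37 C, and reporter induction was measured as fluorescence following 2 h substrate loading.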
For assay [10], the target named is 5-hydroxytryptamine receptor 2A (Homo sapiens) (UniProt P28223). Kind of assay: 5-hydroxytryptamine receptor 2A (HTR2A) small molecule antagonists, cell-based qHTS assay (AID 1963586). Also: nearly all actives have a fitted effect of over 45% in size. The procedure, abridged:
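Antagonist-mode intracellular calcium assay: DOI (4 nM) added after 5 min compound pre-incubation at room temperature to dye-loaded HTR2A-CHO cells. Fluorescence followed for 3 min, sampled every second.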

Assay [11] shares this target. Kind of assay: 5-hydroxytryptamine receptor 2A (HTR2A) small molecule agonists, cell-based qHTS assay (AID 1963587). Also: nearly all actives have a fitted effect of over 30% in size. Also: potency is read from the fitted curve at half-maximal effect. The procedure, abridged: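 HTR2A-CHO cells, plated 18 h at 37 C/5% CO2, dye-loaded 1 h at 37 C; compounds in DMSO added by pin tool (agonist mode). Intracellular calcium flux read as kinetic fluorescence on FDSS over 2 min at 1 s intervals.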
For assay [12], the target named is Muscarinic acetylcholine receptor M1 (Homo sapiens) (UniProt P11229). Kind of assay: Cholinergic receptor muscarinic 1 (CHRM1) small molecule agonists, cell-based qHTS assay (AID 1963589). Also: nearly all actives have a fitted effect of over 35% in size. Also: potency is read from the fitted curve at half-maximal effect. In a few lines: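 Agonist-mode qHTS in CHO cells stably carrying human muscarinic M1. Intracellular calcium is tracked by fluorescence every second after compound transfer; each compound runs at 15 concentrations in three independent runs.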
Chain of Muscarinic acetylcholine receptor M1 (Homo sapiens) (P11229 whole entry, looked up): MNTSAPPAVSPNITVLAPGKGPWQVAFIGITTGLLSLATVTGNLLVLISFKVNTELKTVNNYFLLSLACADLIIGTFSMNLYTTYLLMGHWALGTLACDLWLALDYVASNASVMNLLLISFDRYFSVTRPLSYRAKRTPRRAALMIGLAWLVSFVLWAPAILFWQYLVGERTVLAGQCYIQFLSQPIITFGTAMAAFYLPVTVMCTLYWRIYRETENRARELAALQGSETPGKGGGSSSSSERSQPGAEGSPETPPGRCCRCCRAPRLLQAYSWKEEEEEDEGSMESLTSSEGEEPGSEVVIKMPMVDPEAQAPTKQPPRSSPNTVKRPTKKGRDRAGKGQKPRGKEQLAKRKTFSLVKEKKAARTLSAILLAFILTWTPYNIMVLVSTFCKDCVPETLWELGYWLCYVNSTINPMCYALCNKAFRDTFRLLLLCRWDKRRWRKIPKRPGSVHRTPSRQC

A short description of assay [13]: cAMP Responsive Elements (CRE) small molecule agonists, cell-based qHTS assay (AID 1963590). The procedure, abridged:
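Agonist mode qHTS in CRE-bla HEK 293T cells: compounds dosed from DMSO for 3 h at 37 C/5% CO2, followed by LiveBLAzer B/G FRET substrate for 2 h at room temperature.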

A short description of assay [14]: cAMP Responsive Elements (CRE) small molecule antagonists, cell-based qHTS assay (AID 1963591; active = well fitted inhibition curve with a large enough effect in the signal ratio in the repeat runs, not every such curve was filed as active; the % refers to the signal ratio; also: potency is read from the fitted curve at half-maximal effect). In a few lines:
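Antagonist mode: test compounds are co-incubated with the adenylyl cyclase activator NKH477 (0.25 uM final) on CRE-bla HEK293T cells for 3 h at 37 °C, followed by LiveBLAzer substrate loading.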

The target of assay [15] is Beta-2 adrenergic receptor (Homo sapiens) (UniProt P07550). Kind of assay: Adrenergic beta2 receptor (ADRB2) small molecule antagonists, cell-based qHTS assay (AID 1963592). Also: nearly all actives have a fitted effect of over 50% in size. Also: potency is read from the fitted curve at half-maximal effect. The procedure, abridged:
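Cells (CHO, stable ADRB2 overexpression) incubated 18-20hr at 37C; compounds added from DMSO; agonist mix (1nM isoproterenol, 100uM IBMX, 25uM Ro-20-1724) added; 0.5hr RT; d2-cAMP and anti-cAMP-cryptate added; 1hr RT; 665/615 nm read.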

For assay [16], the target named is KiSS-1 receptor (Homo sapiens) (UniProt Q969F8). The assay is described as follows: Human kisspeptin (KISS1R) small molecule agonists, calcium flux assay in KISS1R-HEK293 cells (AID 1920064; active = well fitted activation curve with a large enough effect in the repeat runs). The procedure, abridged:
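Cells plated and incubated 18 h; dye added, 1 h at 37 C; compounds in DMSO pinned in; signal read at 480/540 nm every second for 3 min. Each compound tested at 15 concentrations in triplicate.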

Assay [17] concerns the target Beta-2 adrenergic receptor (Homo sapiens) (UniProt P07550). The assay is described as follows: Adrenergic beta2 receptor (ADRB2) small molecule agonists, cell-based qHTS assay (AID 1963593).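 Also: CHO cells stably overexpressing human ADRB2.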 The procedure, abridged: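 CHO cells stably over-expressing ADRB2 were plated overnight at 37C, then dosed with compounds plus a stimulation mix containing 100uM IBMX and 25uM Ro-20-1724 for 0.5hr at room temperature. cAMP was measured by HTRF competition, 1hr.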

Assay [18] addresses D(2) dopamine receptor (Homo sapiens) (UniProt P14416). The assay is described as follows: Dopamine D2 receptor (DRD2) small molecule agonists, cell-based qHTS assay (AID 1963594). Also: nearly all actives have a fitted effect of over 35% in size. Also: potency is read from the fitted curve at half-maximal effect. The procedure, abridged:
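HEK293 cells stably expressing DRD2 were cultured 24 h at 37 C, then given Ro20-1724 (0.1 mM final) and compounds for 10 min at room temperature. NKH477 (200nM) was then added for 30 min. cAMP was read by HTRF.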

For assay [19], the target named is Muscarinic acetylcholine receptor M1 (Homo sapiens) (UniProt P11229). The assay is described as follows: Cholinergic receptor muscarinic 1 (CHRM1) small molecule antagonists, cell-based qHTS assay (AID 1963588). Also: nearly all actives have a fitted effect of over 40% in size. The procedure, abridged:
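CHRM1-CHO calcium-flux assay, antagonist mode. Cells were seeded 18 h, dye-loaded 1 h at 37 C and given compound for 5 min at RT, then acetylcholine was added at 50nM. FDSS fluorescence was read 3 min; 15 concentrations, three runs.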

For assay [20], the target named is D(2) dopamine receptor (Homo sapiens) (UniProt P14416). The assay is described as follows: Dopamine D2 receptor (DRD2) small molecule antagonists, cell-based qHTS assay (AID 1963595; active = well fitted inhibition curve with a large enough effect in the signal ratio in the repeat runs, with a control signal flat; the % refers to the signal ratio). In a few lines: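 Antagonist mode in DRD2-HEK293 cells: after compound addition with 0.1 mM Ro20-1724, cells received quinpirole (12 nM) and NKH477 (200 nM) for 30 min at room temperature; HTRF cAMP read after 1 h detection.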
Chain of D(2) dopamine receptor (Homo sapiens) (P14416 whole entry, looked up): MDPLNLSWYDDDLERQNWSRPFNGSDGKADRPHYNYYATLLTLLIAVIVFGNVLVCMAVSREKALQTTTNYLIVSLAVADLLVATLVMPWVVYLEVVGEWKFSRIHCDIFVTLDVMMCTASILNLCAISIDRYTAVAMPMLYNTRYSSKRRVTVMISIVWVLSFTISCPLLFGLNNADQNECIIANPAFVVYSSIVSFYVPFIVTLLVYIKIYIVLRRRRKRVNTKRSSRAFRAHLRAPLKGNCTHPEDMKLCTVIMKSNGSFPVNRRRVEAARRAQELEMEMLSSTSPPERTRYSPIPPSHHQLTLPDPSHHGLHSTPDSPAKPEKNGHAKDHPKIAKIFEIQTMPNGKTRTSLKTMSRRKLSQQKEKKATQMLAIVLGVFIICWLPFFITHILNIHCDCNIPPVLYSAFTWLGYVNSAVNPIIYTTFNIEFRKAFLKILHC

Records with an inconclusive call do not appear. Activity calls are given as the source filed them. Unless noted, calls follow the shape of the full dose curve.

Chain of 5-hydroxytryptamine receptor 2A (Homo sapiens) (P28223 whole entry, looked up): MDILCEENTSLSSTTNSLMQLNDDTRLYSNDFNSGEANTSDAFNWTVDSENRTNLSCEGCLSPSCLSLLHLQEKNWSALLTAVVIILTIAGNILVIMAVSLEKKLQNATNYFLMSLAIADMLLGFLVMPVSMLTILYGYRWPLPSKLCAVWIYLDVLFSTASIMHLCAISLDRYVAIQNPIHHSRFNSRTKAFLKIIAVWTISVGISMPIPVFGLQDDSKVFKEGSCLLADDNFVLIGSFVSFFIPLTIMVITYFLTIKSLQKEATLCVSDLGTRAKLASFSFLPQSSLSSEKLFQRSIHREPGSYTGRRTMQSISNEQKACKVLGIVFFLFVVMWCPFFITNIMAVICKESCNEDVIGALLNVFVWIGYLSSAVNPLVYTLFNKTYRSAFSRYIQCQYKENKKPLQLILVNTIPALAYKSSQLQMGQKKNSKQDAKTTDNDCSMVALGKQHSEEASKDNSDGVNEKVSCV
Chain of Beta-2 adrenergic receptor (Homo sapiens) (P07550 whole entry, looked up): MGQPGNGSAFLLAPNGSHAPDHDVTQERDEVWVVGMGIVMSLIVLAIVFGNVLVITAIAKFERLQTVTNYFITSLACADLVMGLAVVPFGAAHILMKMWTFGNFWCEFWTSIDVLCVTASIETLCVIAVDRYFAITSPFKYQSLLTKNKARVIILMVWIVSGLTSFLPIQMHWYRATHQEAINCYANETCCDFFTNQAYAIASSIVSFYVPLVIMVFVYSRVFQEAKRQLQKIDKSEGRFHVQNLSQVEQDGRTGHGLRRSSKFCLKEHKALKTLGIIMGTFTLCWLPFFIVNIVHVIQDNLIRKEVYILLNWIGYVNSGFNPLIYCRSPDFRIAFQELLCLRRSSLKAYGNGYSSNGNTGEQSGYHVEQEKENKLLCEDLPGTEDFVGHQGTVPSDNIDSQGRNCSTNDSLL
Chain of KiSS-1 receptor (Homo sapiens) (Q969F8 whole entry, looked up): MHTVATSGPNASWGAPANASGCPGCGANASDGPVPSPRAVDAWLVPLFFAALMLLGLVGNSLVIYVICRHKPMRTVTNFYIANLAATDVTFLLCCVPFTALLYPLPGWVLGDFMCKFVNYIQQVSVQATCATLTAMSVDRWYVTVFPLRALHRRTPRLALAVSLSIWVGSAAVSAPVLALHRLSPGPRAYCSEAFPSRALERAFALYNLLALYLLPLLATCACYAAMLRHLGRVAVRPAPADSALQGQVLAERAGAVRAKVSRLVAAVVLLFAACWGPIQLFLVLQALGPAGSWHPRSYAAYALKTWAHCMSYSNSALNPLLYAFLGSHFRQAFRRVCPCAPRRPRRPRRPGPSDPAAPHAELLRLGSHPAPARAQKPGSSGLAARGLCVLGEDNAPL
Chain of Gonadotropin-releasing hormone receptor (Homo sapiens) (P30968 whole entry, looked up): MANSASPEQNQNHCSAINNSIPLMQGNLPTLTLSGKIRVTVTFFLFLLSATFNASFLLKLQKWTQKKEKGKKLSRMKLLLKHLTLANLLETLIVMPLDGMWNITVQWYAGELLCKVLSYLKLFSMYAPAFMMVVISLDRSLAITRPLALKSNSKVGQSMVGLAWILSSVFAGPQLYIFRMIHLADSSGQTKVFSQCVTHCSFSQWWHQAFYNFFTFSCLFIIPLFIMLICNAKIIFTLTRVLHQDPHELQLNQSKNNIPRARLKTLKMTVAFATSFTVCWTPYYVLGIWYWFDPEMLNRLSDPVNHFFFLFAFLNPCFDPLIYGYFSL

As for `Nc1nc(N)c(N)c(N)n1`, the Potency entry in assay [1], in [4], in assay [5], in assay [6], in [7] and in [8] was “inactive” in each case. For the same molecule, the Potency result in [9], in [10], in assay [13], in [14] and in assay [15] was “inactive” each time. The Potency was 39.1 µM (active) in assay [2], 39.1 µM (active) in assay [3], 43.9 µM (active) in assay [11] and 55.2 µM (active) in [12].
Turning to `CCCCCCCc1ccc(O)cc1`, the Potency in assay [1] is 24.3 µM (active); in assay [14], 68.6 µM (active). The Potency entry in [2], in assay [16], in [3], in assay [7], in [8] and in [10] was “inactive” in each case. For the same molecule, the Potency result in [11], in assay [15], in assay [17] and in [18] was “inactive” throughout.
For the molecule `CCOc1cc(Oc2ccc(C(F)(F)F)cc2Cl)ccc1[N+](=O)[O-]`, the Potency result in assay [1], in assay [2], in [16], in [3], in assay [6] and in assay [7] was “inactive” throughout. Also, the Potency entry in [8], in assay [9], in assay [10], in assay [11], in [19] and in assay [12] was “inactive” throughout. Besides, the Potency result in assay [14], in assay [15] and in assay [18] was “inactive” in each case.
In the case of `CCNS(=O)(=O)C(F)(F)C(F)(F)C(F)(F)C(F)(F)C(F)(F)C(F)(F)C(F)(F)C(F)(F)F`, the Potency in [1] is 58.5 µM (active). The Potency entry in [2], in [16], in [3], in [6], in [7] and in assay [8] was “inactive” each time. Moreover, the Potency result in assay [11], in assay [19], in assay [12], in [13], in assay [14] and in assay [15] was “inactive” in each case. For the same molecule, the Potency entry in assay [18] and in assay [20] was “inactive” in each case.
As to `O=C1NCN(c2ccccc2)C12CCN(CCCOc1ccc(F)cc1)CC2`, the Potency entry in [1], in [4], in [5], in assay [7] and in [13] was “inactive” throughout. Further, the Potency in assay [2] is 9.52 µM (active); in assay [3] it was 10.7 µM (active); in assay [12], 4.77 µM (active); in assay [15], 5.96 µM (active).
For `Oc1ccc([C@H]2CNCc3c2ccc(O)c3O)cc1O`, the Potency result in assay [1], in assay [2], in assay [16], in assay [3], in assay [7] and in [8] was “inactive” each time. For the same molecule, the Potency entry in assay [19], in [12], in assay [13], in [14] and in assay [20] was “inactive” throughout. Further, the results for the Potency in [11] and in assay [18] were 9.52 µM (active) and 17.4 µM (active), respectively.
In the case of `CCOP(=S)(OCC)Oc1cc(Cl)c(Br)cc1Cl`, the Potency in assay [1] is 61.1 µM (active). The Potency entry in assay [2], in [16], in assay [3], in assay [8], in assay [10] and in assay [11] was “inactive” in each case. Also, the Potency result in [19], in assay [12], in [15], in [18] and in [20] was “inactive” each time.
